Screening data deposited in PubChem BioAssay by several laboratories.
IDE inh = inhibits human insulin-degrading enzyme in HEK cells; P14735; actives 0.41% (n = 320,000); AID 434962; inhibition, % at 5.59 µM; FAbetaB cleavage, fluorescence polarization;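 active means percent inhibition above the average of all tested compounds plus 3 SD, set per screening campaign, cut at about 16% in these data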;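 further: IDE supplied by intact live HEK cells; FP after avidin binding of uncleaved biotin substrate so inhibition keeps polarization high; 0% = DMSO wells and 100% = 60 µM reference IDE inhibitor Ii1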
Rpn11 inh = inhibitors of human proteasome Rpn11; O00487; human 26S proteasome, Ub4-pepOG fluorescence polarization; 20S core pre-blocked with epoxomicin; inhibition, % at 20 µM; actives 0.59% (n = 360,000);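 active means inhibition at 20 µM, scaled to each plate's controls, above about 33%, limit read from the data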
Rin1-Abl PPI inh = inhibitors of human Rin1-Abl protein interaction; P00519+Q13671; TR-FRET Rin1/Abl binding, biochemical; inhibition, % at 7.35 µM; actives 0.4% (n = 360,000); in the data active means inhibition above about 5%, passing the limit was not always enough
TPT1 inh = C. albicans TPT1 enzyme inhibition | recombinant caTPT1, FP RNA substrate dephosphorylation | inhibition, % at 5 µM | actives 0.81% (n = 300,000);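 active means inhibition above the mean of all tested compounds plus 3 SD, set per screening campaign, cut at about 24% in these data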;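 further: plate controls were DMSO alone for no effect and ferristatin control at 100 nM for full effect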
Calb FLC = affects C. albicans growth with fluconazole; C. albicans CaCi-2 (fluconazole-resistant clinical isolate) + fluconazole, Alamar Blue growth, 48 h; growth inhibition, % (test concentration not listed); actives 0.57% (n = 300,000);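 active means growth inhibition above about 58% in most replicates, limit read from the data, passing the limit was not always enough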;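 further: all wells also contain fluconazole at 8 µg/ml as a sub-toxic cotreatment; 0% = median of DMSO wells and 100% = median of geldanamycin control wells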
IDE cell activ = IDE (human) activation, cell-based; actives 0.073% (n = 340,000); activation, % at 5.96 µM; P14735; HEK cells, FAbeta-B cleavage, fluorescence polarization; 0% vehicle, 100% cell-free pure enzyme wells; AID 493087;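 active means activation above the mean of all tested compounds plus 3 SD, set per screening campaign, cut at about 17% in these data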
TPT1 inh confirm = confirmation of Candida albicans TPT1 inhibitors | inhibition, % at 5 µM | shares compounds with TPT1 inh | recombinant caTPT1, fluorescence polarization, RNase T1 coupled | actives 74% (n = 2,400) | AID 2149;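 active means inhibition above the primary screen limit, the mean inhibition of all tested compounds plus 3 SD, cut at about 25% in these data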
RNase T1 counter = RNase T1 inhibition in TPT1 counter-screen; RNase T1 cleavage, fluorescence polarization, 1536-well; actives 83% (n = 2,400); shares compounds with TPT1 inh; inhibition, % at 5 µM;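 active means inhibition above the solvent-only control well mean plus 3 SD, limit set per screening run, cut at about 23% in these data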;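 further: plate controls were DMSO wells with enzyme for no effect and wells without RNase T1 for full effect; inhibitors block cleavage so intact labeled substrate keeps polarization high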
IDE inh confirm = cellular human IDE inhibition, confirmation; shares compounds with IDE inh; HEK cells, FAbetaB cleavage, fluorescence polarization; inhibition, % at 5.59 µM; actives 51% (n = 1,200); AID 435028;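 active means mean inhibition across triplicate wells above the cutoff set by the earlier primary insulin-degrading enzyme screen, cut at about 16% in these data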;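 further: 0% = DMSO wells and 100% = 60 µM reference IDE inhibitor Ii1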
HEK cytotox = HEK cell cytotoxicity, counter-screen for IDE inhibitors | shares compounds with IDE inh | HEK293 cytotoxicity, ATP luminescence | inhibition, % at 5.59 µM | actives 28% (n = 1,200) | AID 449730; in the data active means inhibition above about 22%;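 further: 0% = vehicle wells and 100% = reference cytotoxic drug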
Rpn11 confirm = Rpn11 inhibition confirmation, single concentration; AID 602318; actives 29% (n = 1,900); purified human 26S proteasome, Ub4-pepOG fluorescence polarization; proteasome pretreated with epoxomicin; shares compounds with Rpn11 inh; inhibition, % at 20 µM
MMP-2 counter = counter-screen for RPN11 inhibitors: inhibition of human MMP-2 | inhibition, % at 20 µM | recombinant MMP-2, FRET peptide cleavage fluorescence | actives 4% (n = 1,900) | AID 602330 | shares compounds with Rpn11 inh;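 further: human MMP-2 activated beforehand with APMA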
Target sequence (P08253 whole entry, looked up): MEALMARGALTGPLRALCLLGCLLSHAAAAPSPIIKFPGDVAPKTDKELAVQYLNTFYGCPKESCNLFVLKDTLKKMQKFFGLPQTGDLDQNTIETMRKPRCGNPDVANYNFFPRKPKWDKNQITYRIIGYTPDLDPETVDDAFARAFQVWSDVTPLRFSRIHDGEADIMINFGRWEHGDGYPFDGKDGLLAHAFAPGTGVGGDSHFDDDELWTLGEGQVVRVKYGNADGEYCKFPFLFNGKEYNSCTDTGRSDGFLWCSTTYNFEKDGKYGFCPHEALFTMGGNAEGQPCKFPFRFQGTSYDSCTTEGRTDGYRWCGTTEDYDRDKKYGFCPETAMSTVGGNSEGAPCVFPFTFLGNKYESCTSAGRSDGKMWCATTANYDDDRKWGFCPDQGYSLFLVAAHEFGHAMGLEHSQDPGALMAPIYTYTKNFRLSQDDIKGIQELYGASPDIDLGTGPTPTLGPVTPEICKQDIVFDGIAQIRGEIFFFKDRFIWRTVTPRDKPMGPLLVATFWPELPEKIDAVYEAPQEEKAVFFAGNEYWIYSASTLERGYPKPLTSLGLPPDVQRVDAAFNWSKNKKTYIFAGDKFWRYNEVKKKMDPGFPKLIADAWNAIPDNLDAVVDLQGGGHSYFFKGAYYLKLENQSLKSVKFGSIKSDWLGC
Thrombin FP = counter-screen for RPN11 inhibitors: inhibition of bovine thrombin | shares compounds with Rpn11 inh | bovine thrombin cleavage of Ub4-pepOG, fluorescence polarization | inhibition, % at 20 µM | actives 13% (n = 1,900);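 active means mean inhibition at least 40% at 20 µM, or signal 3 deviations below plate average, so some actives read negative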;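 further: plate controls were thrombin with DMSO for no effect and buffer wells lacking thrombin for full effect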
Numbers without * were called inactive; ? = inconclusive; . = no result given; + = active, no number. The list is not random: actives were taken first. Their share in the collection is about 2.3%. Unless noted, no stated cut-off is given here; in the data, active means inhibition above about 40%; inactive means the rest.

SMILES	IDE inh	Rpn11 inh	Rin1-Abl PPI inh	TPT1 inh	Calb FLC	IDE cell activ	TPT1 inh confirm	RNase T1 counter	Rpn11 confirm	MMP-2 counter	Thrombin FP	others
Oc1ccc(N=Nc2nc(-c3ccccc3)c(-c3ccccc3)[nH]2)cc1	3	55*	1	31*	11	-2	42*	55*	34	-10	32
Cc1ccc(-c2n[nH]c(=S)n2/N=C/c2cccs2)cc1	-3	-2	0	-1	-3	-4	.	.	.	.	.
COc1ccc(/C=N/n2c(C)nc3c([nH]c4ccccc43)c2=O)cc1CN1CCCC(C)(C)C1	0	3	-1	-1	3	-6	.	.	.	.	.
CCOC(=O)CSc1nc2ccccc2n1C(=O)OCC	2	46*	1	39*	8	-5	37*	47*	51*	-18	32
O=C1/C(=C/c2ccc(O)c(O)c2)Oc2cc(O)ccc21	34*	86*	3	44*	.	-47	58*	67*	49*	4	30	IDE inh confirm=75*;HEK cytotox=11
COc1cc(/C=C2\SC(c3ccc(C)cc3)=NC2=O)cc(OC)c1O	2	47*	0	48*	51	-18	67*	79*	41*	21	10
O=[N+]([O-])c1ccc(/C=N/Nc2ccc3ccccc3c2)o1	11	41*	-2	32*	?	-9	39*	47*	25	9	13
O=C(/C=C/c1cccc2ccccc12)c1ccncc1	-5	3	-2	3	-10	-2	.	.	.	.	.
CCCC[C@@H]1CNCCN1CCc1cc(C(F)(F)F)cc(C(F)(F)F)c1	5	9	4	1	-1	5	.	.	.	.	.
Cc1c([C@@H]2C[C@H]3CN(Cc4cccc(Cl)c4)C(=O)[C@]34CCCN24)cnn1C	5	45*	1	32*	?	0	34*	48*	38	-33	5
COCCCn1c(=O)/c(=C\c2ccccc2OC(C)C)s/c1=C(/C#N)C(=O)Nc1ccc(C(=O)O)cc1	-4	99*	1	39*	9	-5	19	58*	-85	-38	+
CCN1/C(=C/C(C)=O)Sc2ccc(OC)cc21	2	2	0	0	24	7	.	.	.	.	.
CN(C)S(=O)(=O)c1ccc(C(=O)NCC2(N3CCCCC3)CCCCC2)cc1	0	-2	-3	1	12	0	.	.	.	.	.
CCC(=O)Nc1cccc(NC(=S)NC(=O)c2ccccc2)c1	0	-8	1	-3	-8	-3	.	.	.	.	.
N#C/C(=C\c1ccc(O)c(O)c1)C(=O)N1CCc2ccccc21	5	65*	1	36*	.	-7	46*	51*	70*	15	15
CN(C)c1ccc(/C=C/C=C2/SC(=S)N(c3ccccc3)C2=O)cc1	11	70*	3	104*	-49	-4	71*	81*	49*	-31	37
CCN1/C(=C\C=C2\C(=O)N(C)C(=S)N2C)Sc2ccccc21	0	55*	0	47*	-3	2	60*	73*	3	-15	-3
